Assay results taken from PubChem BioAssay.
Inconclusive results are not listed. Activity calls are given as the source filed them.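 Rule for the calls, unless noted: active = growth inhibition above 25% in both replicates, a cutoff set 3 SD above the mean; inconclusive = above 25% in only one replicate; inactive = the rest.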

Tests used:
[1] = reducers of endogenous Her2 protein level, primary screen, SKBR3 breast tumor cells, AlphaScreen, ATP viability (AID 461;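 active = Her2 level under about 52% in both replicate screens, with viability over 70% of control, limit read from the data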;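 for Her2 level: lower value means less Her2 protein in the cells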;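 for viability: percent of carrier control wells set as 100% viability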); details: 18-24 h, measured here: SKBR3 viability, ATP luminescence, at 10 µM
[2] = target: Receptor tyrosine-protein kinase erbB-2 (Homo sapiens) (UniProt P04626); assay: as above; details: 18-24 h, at 10 µM, stronger effect = lower value
[3] = SK-BR-3 cell growth inhibitors, pilot screen, 24 h, human (AID 572;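 active = viability at or below 10% of carrier control in both of two separate runs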;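 note: compound exposure lasted between 18 and 24 h rather than exactly 24 h; 100% = carrier-treated control wells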); details: SK-BR-3 viability, CellTiter-Glo luminescence, at 10 µM, stronger effect = lower value
[4] = HUVEC growth inhibition – cell-based, human, primary screen (AID 575;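 active = viability at or below 30% in both replicate assays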;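 note: 100% = median of untreated cell wells with 0.1% DMSO on each plate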); details: HUVEC proliferation, CellTiter-Glo luminescence, 72 h; at 10 µM; stronger effect = lower value
[5] = growth inhibitors of H69AR lung tumor, primary screen, human, duplicate replicates (AID 580;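 active = viability at or under a set limit in both replicates, limit being median viability minus 3 SD, cut at about 48% in these data, passing the limit was not always enough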;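 note: 100% = mean luminescence of untreated wells and 0% = no signal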); details: H69AR lung tumor cells viability, ATP luminescence, 72 h; at 10 µM; stronger effect = lower value
[6] = reversal of MRP1-mediated doxorubicin resistance, pilot screen, H69AR cells, doxorubicin co-treatment (AID 601;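 active = viability loss from added drug above about 55%, and viability with drug at most 40%, in both replicates, limit read from the data, passing the limit was not always enough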); details: CellTiter-Glo, 72 h, at 10 µM; for differential viability (reversal): stronger effect = higher value
[7] = 384-well plate pilot, post-Golgi transport modulator project, inhibition of yeast transport mutant growth (AID 636; in the data active = inhibition above about 31%); details: absorbance 615 nm, about 18 h, stronger effect = higher value
[8] = growth suppression of yeast trafficking mutant, preliminary HTS, modulators of trafficking downstream of Golgi apparatus project, 1536-format plate, OD 615 nm (AID 637; in the data active = inhibition above about 30%); details: yeast transport mutant growth, absorbance 615 nm, 18 h; stronger effect = higher value
[9] = OD615 S. cerevisiae growth inhibition, permissive medium, pilot counter-assay, permissive growth control for S. cerevisiae lifespan shortening project (AID 705); details: OD615, 24 h, at 10 µM, stronger effect = higher value
[10] = Restrictive medium S. cerevisiae growth inhibition, OD615, pilot screen of yeast lifespan reduction project, restrictive growth control (AID 706;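 active = growth inhibition above a set limit, 3 SD over mean compound inhibition, in both replicates, cut at about 43% in these data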;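 note: modified DeaD lifespan yeast strain shifted to restrictive glucose medium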); details: OD615, 48 h, at 10 µM, stronger effect = higher value
[11] = viability gain of MRP-1-high H69AR cells under doxorubicin, pilot screen, MRP-1 activator project, CellTiter-Glo, duplicate (AID 807;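 active = viability increase at or above a cutoff of the median across tested compounds plus 3 SD, cut at about 8.5% in these data, passing the limit was not always enough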;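 note: compound pretreatment 18-22 h then 72 h combined with doxorubicin; 0% = doxorubicin alone and 100% = vehicle without doxorubicin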); details: H69AR viability with doxorubicin, CellTiter-Glo luminescence; at 10 µM; stronger effect = higher value
[12] = growth suppression of beta-catenin knockout HCT116, pilot screen, human colon tumor cells (AID 823;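 active = cell viability at or below a set limit in both duplicate runs, the limit being the all-compound median minus 4 SD, cut at about 23% in these data, passing the limit was not always enough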;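 note: 0% = wells killed by 20 µM Hyamine and 100% = untreated DMSO cell wells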); details: CellTiter-Glo, 60 h, at 10 µM, stronger effect = lower value
[13] = growth suppression of PTEN-deleted HCT116, pilot screen, cell-based, HCT116 clonal line, CellTiter-Glo (AID 824;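 active = viability at or below 27.92% in each of two runs, the all-compound median minus 4 SD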;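 note: 0% = 20 µM Hyamine control and 100% = vehicle cell control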); details: 60 h, at 10 µM, stronger effect = lower value
[14] = inhibitors of the yeast RAM network, pilot screen, dse1pr::URA3 reporter, 5-FOA selection (AID 869;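 active = inhibition over a set limit, the all-compound mean plus 3 SD, in both replicate runs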;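 note: 0% = DMSO wells with no growth and 100% = 10 µM 1-NA-PP1 with full growth; RAM network block rescues cells from 5-FOA so hits raise OD615 growth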); details: S. cerevisiae dse1pr::URA3 5-FOA growth, OD615, 2 d; at 10 µM; stronger effect = higher value; strain carries analog-sensitive mutant Cbk1 kinase
[15] = RAM signaling pathway blockade in yeast – S. cerevisiae, Pdr1DBD-CYC8 efflux-inhibited sensitized strain, primary screen (AID 1298;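 active = RAM network inhibition above 8.4% in each of two replicates, 3 SD over the compound average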;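 note: 0% = DMSO untreated cells without growth and 100% = 10 µM 1-NA-PP1 full growth; higher means more yeast growth rescued from 5-FOA killing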); details: S. cerevisiae cbk1-as DSE1-URA3 strain, 5-FOA growth OD615, 2 d; at 50 µM; stronger effect = higher value
[16] = H69AR cells + 2 uM doxorubicin, measured here: viability with 2 uM doxorubicin, stronger effect = lower value
[17] = H69AR cells, compound alone cytotoxicity

Sequence of Receptor tyrosine-protein kinase erbB-2 (Homo sapiens) (P04626 whole entry, looked up): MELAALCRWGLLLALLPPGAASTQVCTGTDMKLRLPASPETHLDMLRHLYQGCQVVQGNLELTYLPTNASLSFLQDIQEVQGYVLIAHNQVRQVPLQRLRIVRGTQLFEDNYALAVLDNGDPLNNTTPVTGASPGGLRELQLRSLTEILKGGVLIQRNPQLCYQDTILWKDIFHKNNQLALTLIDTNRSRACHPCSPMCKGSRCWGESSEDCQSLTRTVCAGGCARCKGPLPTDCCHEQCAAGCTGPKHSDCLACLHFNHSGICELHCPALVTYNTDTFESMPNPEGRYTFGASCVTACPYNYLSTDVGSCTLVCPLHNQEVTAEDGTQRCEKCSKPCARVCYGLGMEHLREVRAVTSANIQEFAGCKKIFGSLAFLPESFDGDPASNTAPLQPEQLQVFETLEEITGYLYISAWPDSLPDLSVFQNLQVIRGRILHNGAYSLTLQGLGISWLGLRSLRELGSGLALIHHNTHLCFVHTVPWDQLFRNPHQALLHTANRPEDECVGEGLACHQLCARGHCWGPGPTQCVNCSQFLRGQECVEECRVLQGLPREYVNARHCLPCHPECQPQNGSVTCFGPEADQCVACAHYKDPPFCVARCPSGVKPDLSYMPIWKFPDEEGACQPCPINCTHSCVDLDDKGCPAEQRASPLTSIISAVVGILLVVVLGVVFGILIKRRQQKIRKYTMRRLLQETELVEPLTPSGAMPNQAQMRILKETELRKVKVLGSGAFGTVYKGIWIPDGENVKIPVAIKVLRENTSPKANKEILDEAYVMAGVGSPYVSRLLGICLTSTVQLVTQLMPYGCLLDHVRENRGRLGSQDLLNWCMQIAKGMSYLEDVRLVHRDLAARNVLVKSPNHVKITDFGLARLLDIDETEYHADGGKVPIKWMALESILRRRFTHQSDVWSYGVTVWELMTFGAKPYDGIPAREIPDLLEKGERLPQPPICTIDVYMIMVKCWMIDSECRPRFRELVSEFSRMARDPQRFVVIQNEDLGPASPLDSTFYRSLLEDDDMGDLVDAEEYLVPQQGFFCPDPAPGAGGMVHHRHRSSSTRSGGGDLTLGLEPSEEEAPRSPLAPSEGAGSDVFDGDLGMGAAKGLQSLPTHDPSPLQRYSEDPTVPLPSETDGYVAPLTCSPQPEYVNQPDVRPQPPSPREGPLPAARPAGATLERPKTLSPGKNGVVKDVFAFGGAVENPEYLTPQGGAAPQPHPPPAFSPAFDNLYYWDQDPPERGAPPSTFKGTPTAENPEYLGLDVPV

CCOC(=O)CN1CC23C=CC(O2)C(C(=O)Nc2ccc(C(C)=O)cc2)C3C1=O (stereo unspecified)
inactive: Her2 level [2] 101% | viability [3] 87% | viability [4] 101% | viability [5] 96.4% | differential viability (reversal) ([6]; H69AR cells + 2 uM doxorubicin) 2.38% | inhibition [7] -1.07% | inhibition [8] 2.67% | growth inhibition [9] -5.7% | growth inhibition [10] 2.56% | viability increase [11] -1.78% | viability [12] 102% | viability [13] 94.2% | inhibition [14] 1.26% | RAM network inhibition [15] 1.41%
96.4%: viability [6, 17]
87%: viability [1]
94%: viability [6, 16]

O=C(NCc1ccc2c(c1)OCO2)C1CCC(CNc2c(N3CCCCC3)c(=O)c2=O)CC1 (stereo unspecified)
91.9%: viability [6, 16]
98.9%: viability [6, 17]
inactive: Her2 level [2] 106% | viability [3] 92.5% | viability [4] 94% | viability [5] 98.9% | differential viability (reversal) ([6]; H69AR cells + 2 uM doxorubicin) 7% | inhibition [7] 0.64% | inhibition [8] -2.17% | growth inhibition [9] -2.47% | growth inhibition [10] 4.78% | viability increase [11] -2.93% | viability [12] 94.6% | viability [13] 88.9% | inhibition [14] 1% | RAM network inhibition [15] -0.46%
92.5%: viability [1]

COc1ccc(-n2c(=O)c3c4c(sc3n3cnnc23)CC(C)CC4)cc1 (stereo unspecified)
95.5%: viability [1]
inactive: Her2 level [2] 88.5% | viability [3] 95.5% | viability [4] 67.8% | viability [5] 72.2% | differential viability (reversal) ([6]; H69AR cells + 2 uM doxorubicin) 21.2% | inhibition [7] -8.11% | inhibition [8] 0.98% | growth inhibition [9] -10.9% | growth inhibition [10] 9.5% | viability increase [11] -5.52% | viability [12] 87.8% | viability [13] 92.2% | inhibition [14] -0.585% | RAM network inhibition [15] 2.05%
51%: viability [6, 16]
72.2%: viability [6, 17]
